Measurements taken from the supplement of paper PMC11001985.
Unmarked numbers belong to inactive results.

compound: C#CCNC(=O)CCSSCCC(=O)NCCc1ccc(C=O)c(C=O)c1; experiment: lysine labeling ratio R10:1 (500 µM / 50 µM probe), SILAC-ABPP in living cells; higher = lower intrinsic lysine reactivity toward the probe, active = 2 or less; conditions: HeLa; probe concentrations 500 vs 50 µM
How it was run: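 Living SILAC light and heavy HeLa cells in PBS at room temperature were treated with an alkyne-tagged, disulfide-linked lysine probe at 50 µM or 500 µM, with forward and reverse label swaps. The mixed lysates were clicked to biotin-azide, digested with trypsin, captured on neutravidin, released with DTT, alkylated and run by LC-MS/MS on a TIMS-TOF Pro. R for each lysine is the filtered median high-probe/low-probe MS1 peptide ratio, taken again as the median over forward and reverse replicates. Any value above 20 is set to 20.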

Chain of UniProt Q15149 (Q15149 whole entry): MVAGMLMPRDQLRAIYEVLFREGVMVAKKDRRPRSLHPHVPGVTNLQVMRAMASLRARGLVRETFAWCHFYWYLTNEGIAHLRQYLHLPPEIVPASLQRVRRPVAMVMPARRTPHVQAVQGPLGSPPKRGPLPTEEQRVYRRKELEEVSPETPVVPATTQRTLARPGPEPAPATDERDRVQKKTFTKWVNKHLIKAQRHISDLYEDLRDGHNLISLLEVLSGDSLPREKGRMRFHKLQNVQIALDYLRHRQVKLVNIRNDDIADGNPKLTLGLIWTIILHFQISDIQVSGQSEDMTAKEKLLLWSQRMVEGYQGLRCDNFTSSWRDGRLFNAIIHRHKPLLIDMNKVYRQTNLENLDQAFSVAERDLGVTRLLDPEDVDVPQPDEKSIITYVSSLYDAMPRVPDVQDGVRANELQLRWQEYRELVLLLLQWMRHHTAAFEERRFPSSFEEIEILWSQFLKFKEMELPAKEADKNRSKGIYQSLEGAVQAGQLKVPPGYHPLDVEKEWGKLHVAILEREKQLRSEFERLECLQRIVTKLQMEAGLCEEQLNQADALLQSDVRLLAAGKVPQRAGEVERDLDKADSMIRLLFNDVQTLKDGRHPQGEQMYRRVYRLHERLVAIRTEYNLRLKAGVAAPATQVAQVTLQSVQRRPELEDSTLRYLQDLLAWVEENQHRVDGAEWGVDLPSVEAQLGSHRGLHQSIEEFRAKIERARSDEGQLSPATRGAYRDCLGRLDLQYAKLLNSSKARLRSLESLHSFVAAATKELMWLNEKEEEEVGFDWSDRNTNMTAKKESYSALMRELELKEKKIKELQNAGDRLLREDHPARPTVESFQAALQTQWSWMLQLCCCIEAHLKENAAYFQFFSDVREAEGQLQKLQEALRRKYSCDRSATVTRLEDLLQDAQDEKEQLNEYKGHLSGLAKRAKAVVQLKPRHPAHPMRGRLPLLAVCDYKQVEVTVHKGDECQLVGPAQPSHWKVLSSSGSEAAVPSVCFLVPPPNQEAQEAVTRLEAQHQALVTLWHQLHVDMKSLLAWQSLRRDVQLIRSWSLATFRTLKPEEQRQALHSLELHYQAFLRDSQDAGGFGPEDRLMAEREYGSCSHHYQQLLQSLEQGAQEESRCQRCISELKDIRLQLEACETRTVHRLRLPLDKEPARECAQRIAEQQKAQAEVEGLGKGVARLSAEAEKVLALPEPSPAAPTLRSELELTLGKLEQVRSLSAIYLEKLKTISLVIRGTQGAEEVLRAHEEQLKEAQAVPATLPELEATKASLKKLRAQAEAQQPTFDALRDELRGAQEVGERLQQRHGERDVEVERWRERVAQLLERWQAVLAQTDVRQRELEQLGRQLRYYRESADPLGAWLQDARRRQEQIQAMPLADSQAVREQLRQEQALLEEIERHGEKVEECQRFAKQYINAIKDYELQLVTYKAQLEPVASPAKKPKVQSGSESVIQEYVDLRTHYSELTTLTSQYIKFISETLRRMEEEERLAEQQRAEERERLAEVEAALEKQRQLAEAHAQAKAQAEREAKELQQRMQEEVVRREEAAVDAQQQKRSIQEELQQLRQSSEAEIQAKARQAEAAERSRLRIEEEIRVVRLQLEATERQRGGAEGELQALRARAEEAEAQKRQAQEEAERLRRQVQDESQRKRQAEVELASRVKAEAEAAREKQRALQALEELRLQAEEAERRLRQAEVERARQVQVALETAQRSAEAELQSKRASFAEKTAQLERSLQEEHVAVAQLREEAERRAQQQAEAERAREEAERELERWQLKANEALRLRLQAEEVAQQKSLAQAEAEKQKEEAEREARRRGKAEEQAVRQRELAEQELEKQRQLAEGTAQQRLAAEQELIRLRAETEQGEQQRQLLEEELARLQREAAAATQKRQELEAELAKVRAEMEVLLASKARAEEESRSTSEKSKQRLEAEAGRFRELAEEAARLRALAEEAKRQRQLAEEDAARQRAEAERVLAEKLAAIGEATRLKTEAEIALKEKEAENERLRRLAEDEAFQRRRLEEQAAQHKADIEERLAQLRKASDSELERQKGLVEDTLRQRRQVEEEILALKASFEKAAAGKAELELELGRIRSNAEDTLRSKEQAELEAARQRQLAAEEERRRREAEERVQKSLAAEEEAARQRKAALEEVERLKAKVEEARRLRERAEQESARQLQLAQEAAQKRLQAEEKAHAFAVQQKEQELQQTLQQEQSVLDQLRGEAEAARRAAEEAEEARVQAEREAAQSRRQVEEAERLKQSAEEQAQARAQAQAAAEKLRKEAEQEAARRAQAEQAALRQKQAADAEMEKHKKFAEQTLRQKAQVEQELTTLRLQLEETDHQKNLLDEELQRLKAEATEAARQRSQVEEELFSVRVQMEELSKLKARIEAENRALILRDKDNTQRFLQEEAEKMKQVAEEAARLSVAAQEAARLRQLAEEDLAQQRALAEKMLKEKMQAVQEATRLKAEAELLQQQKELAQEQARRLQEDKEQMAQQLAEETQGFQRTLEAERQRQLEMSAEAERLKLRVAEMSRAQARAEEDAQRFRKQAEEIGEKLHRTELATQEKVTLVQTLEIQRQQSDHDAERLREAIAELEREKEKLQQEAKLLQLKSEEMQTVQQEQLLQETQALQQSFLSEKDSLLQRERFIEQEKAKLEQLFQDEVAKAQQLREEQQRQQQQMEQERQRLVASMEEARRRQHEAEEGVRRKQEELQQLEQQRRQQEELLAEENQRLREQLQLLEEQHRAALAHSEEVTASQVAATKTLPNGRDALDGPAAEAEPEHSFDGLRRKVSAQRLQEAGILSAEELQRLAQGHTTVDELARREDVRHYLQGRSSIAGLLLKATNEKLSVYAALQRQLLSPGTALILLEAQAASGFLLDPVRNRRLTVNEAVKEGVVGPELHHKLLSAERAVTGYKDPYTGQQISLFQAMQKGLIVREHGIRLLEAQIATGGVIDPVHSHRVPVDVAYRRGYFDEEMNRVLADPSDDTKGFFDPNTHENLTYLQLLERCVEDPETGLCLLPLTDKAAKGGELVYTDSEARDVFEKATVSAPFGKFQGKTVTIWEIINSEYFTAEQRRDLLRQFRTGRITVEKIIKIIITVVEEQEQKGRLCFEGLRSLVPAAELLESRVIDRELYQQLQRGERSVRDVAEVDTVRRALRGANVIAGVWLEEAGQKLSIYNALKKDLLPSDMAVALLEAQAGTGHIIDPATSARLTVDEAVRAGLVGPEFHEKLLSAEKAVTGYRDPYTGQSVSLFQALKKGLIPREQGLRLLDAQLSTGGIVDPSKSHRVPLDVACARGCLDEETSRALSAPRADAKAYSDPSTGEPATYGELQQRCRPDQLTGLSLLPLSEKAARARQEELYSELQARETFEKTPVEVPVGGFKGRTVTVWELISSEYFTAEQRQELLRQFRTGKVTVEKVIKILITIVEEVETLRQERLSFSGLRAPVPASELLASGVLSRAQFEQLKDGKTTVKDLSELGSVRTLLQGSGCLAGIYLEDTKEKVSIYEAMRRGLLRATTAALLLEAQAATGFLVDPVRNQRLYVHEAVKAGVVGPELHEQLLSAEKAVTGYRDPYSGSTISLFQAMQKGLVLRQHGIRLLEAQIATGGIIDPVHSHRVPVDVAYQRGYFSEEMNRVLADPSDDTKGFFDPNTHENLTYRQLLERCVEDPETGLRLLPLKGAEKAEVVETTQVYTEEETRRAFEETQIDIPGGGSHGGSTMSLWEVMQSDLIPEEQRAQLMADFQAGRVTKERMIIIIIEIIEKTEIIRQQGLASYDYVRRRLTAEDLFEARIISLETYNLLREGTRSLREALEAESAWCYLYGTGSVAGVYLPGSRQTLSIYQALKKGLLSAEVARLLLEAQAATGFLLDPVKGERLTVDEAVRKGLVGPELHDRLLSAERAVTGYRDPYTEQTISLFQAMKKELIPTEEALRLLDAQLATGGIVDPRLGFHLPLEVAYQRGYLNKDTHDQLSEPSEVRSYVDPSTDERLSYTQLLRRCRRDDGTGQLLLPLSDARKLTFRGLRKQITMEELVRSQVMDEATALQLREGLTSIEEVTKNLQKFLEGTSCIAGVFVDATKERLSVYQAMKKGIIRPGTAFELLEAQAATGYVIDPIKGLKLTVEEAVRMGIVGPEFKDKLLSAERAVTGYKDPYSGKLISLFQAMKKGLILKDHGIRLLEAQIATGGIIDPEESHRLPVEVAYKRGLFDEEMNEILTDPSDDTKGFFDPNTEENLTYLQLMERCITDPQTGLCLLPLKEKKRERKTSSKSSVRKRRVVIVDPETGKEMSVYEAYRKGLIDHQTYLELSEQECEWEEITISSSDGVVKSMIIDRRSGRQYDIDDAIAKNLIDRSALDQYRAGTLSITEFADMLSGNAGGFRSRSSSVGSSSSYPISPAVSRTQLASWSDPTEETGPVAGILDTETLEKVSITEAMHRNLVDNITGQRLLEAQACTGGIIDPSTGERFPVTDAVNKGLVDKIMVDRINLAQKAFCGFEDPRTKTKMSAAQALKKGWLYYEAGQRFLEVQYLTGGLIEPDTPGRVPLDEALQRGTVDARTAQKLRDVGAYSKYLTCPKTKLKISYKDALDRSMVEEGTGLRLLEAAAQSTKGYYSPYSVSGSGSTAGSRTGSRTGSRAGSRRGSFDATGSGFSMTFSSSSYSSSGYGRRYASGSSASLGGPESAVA
Chain of UniProt Q14254 (Q14254 whole entry): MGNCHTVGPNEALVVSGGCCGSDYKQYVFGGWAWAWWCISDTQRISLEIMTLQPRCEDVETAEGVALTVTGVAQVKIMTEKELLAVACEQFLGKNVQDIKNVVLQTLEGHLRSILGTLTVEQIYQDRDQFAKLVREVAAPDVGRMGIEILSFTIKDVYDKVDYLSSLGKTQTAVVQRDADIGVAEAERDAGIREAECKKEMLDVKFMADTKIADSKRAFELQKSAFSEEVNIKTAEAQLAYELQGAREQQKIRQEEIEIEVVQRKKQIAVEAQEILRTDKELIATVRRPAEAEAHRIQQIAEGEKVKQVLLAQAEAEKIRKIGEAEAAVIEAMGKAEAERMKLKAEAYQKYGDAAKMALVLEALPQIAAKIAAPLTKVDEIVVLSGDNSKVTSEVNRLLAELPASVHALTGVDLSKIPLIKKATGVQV

Row | Target | lysine labeling ratio R10:1
1 | UniProt Q15149 (lysine site: K2396) | 2.3
2 | UniProt Q99623 (lysine site: K250) | 3.72
3 | MAN1B1 (lysine site: K354) (UniProt Q9UKM7) | 2.81
4 | UniProt P23352 (lysine site: K411) | 2.12
5 | PRDX1 (lysine site: K109) (UniProt Q06830) | 2.64
6 | VAPA (lysine site: K174) (UniProt Q9P0L0) | 1.89 (active)
7 | B4GAT1 (lysine site: K60) (UniProt O43505) | 7.79
8 | TLN1 (lysine site: K357) (UniProt Q9Y490) | 1.16 (active)
9 | PCBP2 (lysine site: K309) (UniProt Q15366) | 3.28
10 | UniProt Q15149 (lysine site: K1908) | 3.91
11 | FZD1 (lysine site: K384) (UniProt Q9UP38) | 0.938 (active)
12 | UniProt P25705 (lysine site: K175) | 2.16
13 | GPI (lysine site: K454) (UniProt P06744) | 2.77
14 | PLS3 (lysine site: K346) (UniProt P13797) | 0.842 (active)
15 | UniProt Q8WXI7 (lysine site: K12412) | 1.99 (active)
16 | ILF3 (lysine site: K214) (UniProt Q12906) | 1.16 (active)
17 | FLOT2 (lysine site: K132) (UniProt Q14254) | 2.82
